In the library only some 3.5% were active in any assay of this set; here they are far more common.
MITF primary: inhibitors of human MITF; O75030; AlphaScreen MITF homodimerization, bead proximity signal; inhibition, % at 2.6 µM; hit rate 0.91% among 650,000; AID 1259374; in the data active = inhibition above about 50%
TEAD-YAP inh: TEAD-YAP interaction inhibition. HEK-TIYL cells, TEAD-Gal4/YAP UAS-luciferase luminescence. inhibition, % at 9.12 µM. hit rate 1.4% among 640,000; in the data active = inhibition above about 32%
FBW7 activator: activators of human E3 ligase FBW7; hit rate 0.13% among 650,000; AlphaScreen FBW7–phospho-cyclin E peptide binding, activator screen; normalized activity (activation), % at 26.1 µM; in the data active = normalized activity above about 1.9%;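 also: purified mutant Fbw7 with reduced substrate affinity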
GPR151 activ: activators of human GPR151; activation, % at 11.2 µM; Q8TDV0; PathHunter beta-arrestin GPR151 cells, luminescence; hit rate 1% among 650,000; in the data active = activation above about 4.9%
Target sequence (Q8TDV0 whole entry, looked up): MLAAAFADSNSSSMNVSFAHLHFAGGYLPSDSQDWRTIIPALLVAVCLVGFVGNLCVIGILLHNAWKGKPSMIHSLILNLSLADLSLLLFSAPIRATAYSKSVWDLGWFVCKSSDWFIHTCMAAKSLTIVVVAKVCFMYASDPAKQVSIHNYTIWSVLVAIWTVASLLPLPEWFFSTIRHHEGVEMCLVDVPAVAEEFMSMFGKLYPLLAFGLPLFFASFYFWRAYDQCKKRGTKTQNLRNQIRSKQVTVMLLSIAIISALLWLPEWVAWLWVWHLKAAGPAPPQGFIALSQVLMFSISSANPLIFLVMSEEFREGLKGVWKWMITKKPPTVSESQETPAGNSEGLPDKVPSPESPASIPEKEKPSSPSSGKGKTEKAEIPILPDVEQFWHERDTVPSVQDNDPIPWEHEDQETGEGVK
Of the large screens only hits and unclear results are named; the others gave an inactive call.

O=C(NCCC1=CCCCC1)c1cccnc1SCc1cccc(Br)c1	none
CSc1cccc(CN2CCCC(CNC(=O)c3cccs3)C2)c1 (stereo not drawn)	none
CC(=O)c1sc(=Nc2ccccc2)n(CCCO)c1C	none
COCc1c(C(=O)N/N=C\c2ccc(O)cc2O)nnn1-c1nonc1N	none
O=C1OC2(CCCC2)OC(=O)C1=Cc1ccc(-c2ccc([N+](=O)[O-])cc2)o1	none
CC1CCCC(NC(=O)C2N(Cc3cccs3)C(=O)C3C(C(=O)Nc4cccc(Cl)c4)C4C=CC32O4)C1C (stereo not drawn)	none
C=CCc1ccccc1OCC(O)Cn1c(C)nc2ccccc21 (stereo not drawn)	TEAD-YAP inh 40
COc1ccc(C(=O)Nc2cc([N+](=O)[O-])ccc2OC)cc1	none
CCN(CC)c1ccc(/C=N/NC(=O)c2nnn(-c3nonc3N)c2COC)c(O)c1	TEAD-YAP inh 36.5
COc1cccc(/C=C2\SC(=S)N(CCCCCC(=O)O)C2=O)c1	TEAD-YAP inh 66
Cc1cc(Cl)ccc1OCCOCCNCCN	none
Cc1ccc(-n2ncc3c(Oc4ccc(F)cc4)ncnc32)cc1	TEAD-YAP inh 58.4
COc1ccc(-n2ncc3c(Nc4cccc(F)c4)ncnc32)cc1	TEAD-YAP inh 38.7
COc1cccc(-c2cnc(NCc3cccc(F)c3)n2C)c1	TEAD-YAP inh 45
COc1cc(C(=O)Nc2ccc(N3CCCC3)c(Cl)c2)cc(OC)c1OC	TEAD-YAP inh 42
CCOC(=O)CCCCNCc1ccccc1F	none
Cc1cc(C)nc(/N=C(\N)Nc2ccc(C(C)C)cc2)n1	TEAD-YAP inh 35.5
COc1cc(C(=O)Nc2ccc3c(c2)Nc2ccccc2CC3)cc(OC)c1OC	TEAD-YAP inh 62
O=C(O)c1cc(=O)c(O)c2c(O)c(O)c(O)cc2c1	MITF primary 89.1
O=C1Nc2ccccc2NC(=O)C2C3c4ccccc4C(c4ccccc43)C12 (stereo not drawn)	none
CCOC(=O)c1c(N)sc(C(=O)Nc2ccccc2F)c1C	TEAD-YAP inh 48
O=C(N/N=C\c1ccc(O)cc1O)c1ccccn1	MITF primary 65.2
CC1=NN(c2ccccc2)C(=O)C1N=Nc1cccc(O)c1 (stereo not drawn)	TEAD-YAP inh 49
C=CCOc1c(/C=C2/SC(=S)N(CCC(=O)O)C2=O)cccc1OC	none
COc1ccccc1-c1cc2ccccc2oc1=O	none
CCCNc1ccc(S(=O)(=O)N(CC)CC)cc1N	none
O=c1/c(=C/c2cc3c(cc2Br)OCO3)sc2nc3cc(Br)cnc3n12	none
CCc1cc2c(=O)c(Oc3ccc(F)cc3)coc2cc1OC(C)=O	none
Cc1cc(OCC(=O)Nc2ccncc2)cc(C)c1Br	TEAD-YAP inh 33
Cc1ccc[n+](C(C)C(=O)c2ccccc2)c1 (stereo not drawn)	none
COc1ccccc1-n1c(SCC(=O)NCc2ccco2)nc2c(sc(=S)n2-c2ccc(C)c(C)c2)c1=O	none
COc1ccc(-c2cc(NC3CCN(Cc4ccccc4)CC3)ncn2)cn1	none
CCC(=O)n1c(=O)oc2ccc(Cl)cc21	none
COC(=O)CNC1CC(=O)N(c2ccc(C(=O)OC)cc2)C1=O (stereo not drawn)	none
O=C(CCn1cnc2ccccc2c1=O)N1CCN(Cc2csc(-c3ccccc3)n2)CC1	none
COc1ccc(/C=C2/Sc3ccc(C(=O)NC(C)(C)C)cc3NC2=O)cc1	none
CC1=CC(C)(C)N(S(=O)(=O)c2ccc(Cl)cc2)c2ccccc21	TEAD-YAP inh 55
Nc1nonc1-c1nc2ccccc2n1CC(=O)N/N=C/c1ccncc1	TEAD-YAP inh 53
CCC(C)c1ccccc1OCCOCCN1CC(C)OC(C)C1 (stereo not drawn)	none
Cc1nc(SCC(=O)Nc2nc3ccccc3s2)c(C#N)c(C)c1C	TEAD-YAP inh 95
